# The campaign covered roughly 57,000 sequences. About 3,500 (6.1%) were called active. Rule as the data show it: active = GI50 up to about 1.1 µM and inactive = higher. The entries come from a sample that favours actives as a whole. Results with a measured potency or affinity are listed apart.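 Assay format: 96-well plates, 48-hour exposure. GI50 = concentration required for 50% inhibition of growth.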
# Test system: 786-0
# Assay: NCI tumour cell line growth inhibition, 48 h
row,Substance,GI50 [nM]
1,"[Bis(aminomethyl)tetramethylenesilane]dichloropaltinum(II), CHEMBL2146205",5780
2,"[Bis(aminomethyl)diethylsilane]tetrachloroplatinum(IV), CHEMBL2146203",2180
3,"[Bis(aminomethyl)tetramethylenesilane]tetrachloropaltinum(IV), CHEMBL2146189",3100
4,"[Bis(aminomethyl)ethylmethylsilane]tetrachloroplatinum(IV), CHEMBL2146192",1340
5,"CISPLATIN, CHEMBL11359",1100
6,"[Bis(aminomethyl)dimethylsilane]dichloroplatinum (II), CHEMBL2146201",6140
7,"[Bis(aminomethyl)pentamethylenesilane]dichloropaltinum(II), CHEMBL2146202",916
8,"[Bis(aminomethyl)pentamethylenesilane]tetrachloropaltinum(IV), CHEMBL2146204",1220
9,"[Bis(aminomethyl)dimethylsilane]tetrachloroplatinum(IV), CHEMBL2146190",2120
10,"mu-(1,7-nanodiamine-N,N')bis-(cis-aminedichloroplatimum (II)), CHEMBL2146215",8730
11,"cis-Bis[[(trimethylsilyl)methyl]amino]tetrachloroplatinum(IV), CHEMBL2146191",5710
